Data as given in PubChem BioAssay (EPA / NIEHS).
Activity calls are given as the source filed them. Rule for the calls: active = hit-call score of the fitted dose curve at least 0.9, where 1 is the maximum; inactive = score below 0.9.

What was measured:
[1] = BSK_hDFCGF_SRB: Viability Assessment in the BioMAP Diversity Plus: hDFCGF Assay (AID 2283061); details: primary human foreskin fibroblasts;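 note: cells exposed to compound for 24 h before the read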
How it was run: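 SRB-based viability read on primary human skin fibroblasts at 24 h: TCA fixation, 0.1% dye, 560 nm. Gain or loss of signal is fitted against the DMSO negative control.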

[2] = read-out: TIMP metallopeptidase inhibitor 1 (TIMP1), TIMP1 (gene 7076); assay: BSK_hDFCGF_TIMP1: BioMAP Diversity Plus: hDFCGF Assay for TIMP metallopeptidase inhibitor 1 (TIMP1) Biomarker Activity (AID 2283062); details: primary human foreskin fibroblasts; actives raise or lower the signal
How it was run: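 Bidirectional curve fitting against DMSO baseline yielded this endpoint, based on ELISA detection of TIMP-1 in primary human foreskin fibroblasts exposed to compound for 24 h.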

[3] = read-out: Monokine induced gamma interferon (MIG), CXCL9 (gene 4283); assay: BSK_hDFCGF_MIG: BioMAP Diversity Plus: hDFCGF Assay for Monokine induced gamma interferon (MIG) Biomarker Activity (AID 2283063); details: primary human foreskin fibroblasts; actives raise or lower the signal
How it was run: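 Endpoint derived by bidirectional fitting relative to DMSO; MIG quantified via ELISA in primary human foreskin fibroblasts harvested 24 h after dosing.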

[4] = read-out: Matrix Metallopeptidase 1 (MMP1), MMP1 (gene 4312); assay: BSK_hDFCGF_MMP1: BioMAP Diversity Plus: hDFCGF Assay for Matrix Metallopeptidase 1 (MMP1) Biomarker Activity (AID 2283064); details: primary human foreskin fibroblasts; actives raise or lower the signal
How it was run: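 hDFCGF primary fibroblasts (human foreskin); chemical added; 24 h; MMP1 by ELISA; bidirectional fit vs DMSO.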

[5] = read-out: Vascular cell adhesion molecule 1 (VCAM1), VCAM1 (gene 7412); assay: BSK_hDFCGF_VCAM1: BioMAP Diversity Plus: hDFCGF Assay for Vascular cell adhesion molecule 1 (VCAM1) Biomarker Activity (AID 2283065); details: primary human foreskin fibroblasts; actives raise or lower the signal;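 for AC50: VCAM-1 protein level quantified by ELISA after 24 h chemical exposure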
How it was run: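 Measured after 24 h chemical treatment of primary human skin fibroblasts, VCAM-1 was detected by ELISA and concentration-response analysed in both directions versus DMSO vehicle.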

[6] = read-out: Plasminogen activator inhibitor-1 (PAI1), SERPINE1 (gene 5054); assay: BSK_hDFCGF_PAI1: BioMAP Diversity Plus: hDFCGF Assay for Plasminogen activator inhibitor-1 (PAI1) Biomarker Activity (AID 2283066); details: primary human foreskin fibroblasts; actives raise or lower the signal
How it was run: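 Primary dermal fibroblasts (human foreskin), hDFCGF system; compound 24 h; PAI-1 by ELISA; bidirectional fit vs DMSO control.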

[7] = read-out: Intercellular Adhesion Molecule 1 (ICAM1), ICAM1 (gene 3383); assay: BSK_KF3CT_ICAM1: BioMAP Diversity Plus: KF3CT Assay for Intercellular Adhesion Molecule 1 (ICAM1) Biomarker Activity (AID 2283067); details: primary human keratinocytes with fibroblasts; actives raise or lower the signal
How it was run: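 Bidirectional curve fitting against a DMSO baseline was applied to ICAM-1 ELISA signal from primary human skin co-cultures harvested 24 h after treatment, with SRB staining of parallel wells for overt cytotoxicity.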

[8] = read-out: Interferon-gamma inducible Protein 10 (IP10), CXCL10 (gene 3627); assay: BSK_KF3CT_IP10: BioMAP Diversity Plus: KF3CT Assay for Interferon-gamma inducible Protein 10 (IP10) Biomarker Activity (AID 2283068); details: primary human keratinocytes with fibroblasts; actives raise or lower the signal
How it was run: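 ELISA read-out of IP-10 after 24 h chemical dosing of human skin primary co-culture (keratinocytes, foreskin fibroblasts). Gain or loss of signal relative to DMSO, bidirectional curve fit.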

[9] = BSK_KF3CT_SRB: Viability Assessment in the BioMAP Diversity Plus: KF3CT Assay (AID 2283069); details: primary human keratinocytes with fibroblasts;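 note: total protein by sulforhodamine B staining as a cytotoxicity measure; read 24 h after compound addition; fitted for both signal gain and loss against DMSO baseline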
How it was run: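 Keratinocytes co-cultured with foreskin fibroblasts (human primary); chemical added, 24 h; fix 10% TCA, stain 0.1% SRB, A560. Bidirectional fit vs DMSO.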

[10] = read-out: Interleukin-1 alpha (IL1a), IL1A (gene 3552); assay: BSK_KF3CT_IL1a: BioMAP Diversity Plus: KF3CT Assay for Interleukin-1 alpha (IL1a) Biomarker Activity (AID 2283070); details: primary human keratinocytes with fibroblasts; actives raise or lower the signal
How it was run: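 Chemicals were dosed onto co-cultured human keratinocytes and foreskin fibroblasts, IL-1a was quantified by ELISA at 24 h, and activity was fitted in both directions relative to DMSO controls.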

[11] = read-out: TIMP metallopeptidase inhibitor 2 (TIMP2), TIMP2 (gene 7077); assay: BSK_KF3CT_TIMP2: BioMAP Diversity Plus: KF3CT Assay for TIMP metallopeptidase inhibitor 2 (TIMP2) Biomarker Activity (AID 2283071); details: primary human keratinocytes with fibroblasts; actives raise or lower the signal
How it was run: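 Cells: human keratinocytes co-cultured with foreskin fibroblasts. Treat with chemical, 24 h. Measure TIMP-2 by ELISA; fit curves bidirectionally vs DMSO baseline.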

[12] = read-out: Transforming growth factor beta 1 (TGFb1), TGFB1 (gene 7040); assay: BSK_KF3CT_TGFb1: BioMAP Diversity Plus: KF3CT Assay for Transforming growth factor beta 1 (TGFb1) Biomarker Activity (AID 2283072); details: primary human keratinocytes with fibroblasts; actives raise or lower the signal
How it was run: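 Primary human skin cells (keratinocytes, foreskin fibroblasts) were co-cultured, exposed to test chemical and sampled at 24 h. TGF-b1 levels were measured by ELISA and fitted bidirectionally relative to DMSO.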

[13] = read-out: C-C motif chemokine 2 (Homo sapiens) (UniProt P13500); assay: BSK_KF3CT_MCP1: BioMAP Diversity Plus: KF3CT Assay for Monocyte Chemoattractant Protein 1 (MCP1/CCL2) Biomarker Activity (AID 2283073); details: primary human keratinocytes with fibroblasts; actives raise or lower the signal
How it was run: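 Biomarker MCP-1 is measured by ELISA in primary human keratinocytes co-cultured with foreskin fibroblasts, 24 h after chemical treatment; DMSO serves as the negative control and activity baseline.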

[14] = read-out: Matrix Metallopeptidase 9 (MMP9), MMP9 (gene 4318); assay: BSK_KF3CT_MMP9: BioMAP Diversity Plus: KF3CT Assay for Matrix Metallopeptidase 9 (MMP9) Biomarker Activity (AID 2283074); details: primary human keratinocytes with fibroblasts; actives raise or lower the signal
How it was run: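 Human keratinocyte/foreskin fibroblast co-culture; compound added; 24 h; MMP-9 by ELISA; bidirectional fit vs DMSO baseline.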

[15] = read-out: urokinase plasminogen activator (uPA), PLAU (gene 5328); assay: BSK_KF3CT_uPA: BioMAP Diversity Plus: KF3CT Assay for urokinase plasminogen activator (uPA) Biomarker Activity (AID 2283075); details: primary human keratinocytes with fibroblasts; actives raise or lower the signal
How it was run: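 ELISA readout of uPA, analyzed for signal gain or loss relative to DMSO, from a human primary keratinocyte–foreskin fibroblast co-culture measured 24 h after chemical treatment.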

CD40, CD40 (gene 958) = assay: BSK_LPS_CD40: BioMAP Diversity Plus: LPS Assay for CD40 Biomarker Activity (AID 2283076); details: primary human HUVEC with PBMC; actives raise or lower the signal
How it was run: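 Using a multiplexed primary human co-culture (umbilical vein endothelium plus PBMC), CD40 was read by ELISA 24 h after dosing, with cytotoxicity tracked by sulforhodamine B staining of parallel cultures and activity fitted bidirectionally versus DMSO.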

[16] = read-out: E-selectin (Homo sapiens) (UniProt P16581); assay: BSK_LPS_Eselectin: BioMAP Diversity Plus: LPS Assay for Eselectin Biomarker Activity (AID 2283077); details: primary human HUVEC with PBMC; actives raise or lower the signal
How it was run: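 Dose chemical onto LPS-driven HUVEC/PBMC co-culture; after 24 h, run ELISA for E-selectin; fit up- and down-going responses relative to DMSO control.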

[17] = read-out: Interleukin-8 (IL8), CXCL8 (gene 3576); assay: BSK_LPS_IL8: BioMAP Diversity Plus: LPS Assay for Interleukin-8 (IL8) Biomarker Activity (AID 2283078); details: primary human HUVEC with PBMC; actives raise or lower the signal
How it was run: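 In this LPS system, chemical-treated human umbilical vein endothelium/PBMC co-cultures were harvested at 24 h for IL-8 ELISA.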

[18] = read-out: Interleukin-1 alpha (IL1a), IL1A (gene 3552); assay: BSK_LPS_IL1a: BioMAP Diversity Plus: LPS Assay for Interleukin-1 alpha (IL1a) Biomarker Activity (AID 2283080); details: primary human HUVEC with PBMC; actives raise or lower the signal
How it was run: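 Primary human HUVEC and PBMC co-culture stimulated with LPS is dosed and harvested at 24 h. Both increases and decreases in ELISA-measured IL-1a are scored relative to DMSO.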

Measured: AC50

Chain of E-selectin (Homo sapiens) (P16581 whole entry, looked up): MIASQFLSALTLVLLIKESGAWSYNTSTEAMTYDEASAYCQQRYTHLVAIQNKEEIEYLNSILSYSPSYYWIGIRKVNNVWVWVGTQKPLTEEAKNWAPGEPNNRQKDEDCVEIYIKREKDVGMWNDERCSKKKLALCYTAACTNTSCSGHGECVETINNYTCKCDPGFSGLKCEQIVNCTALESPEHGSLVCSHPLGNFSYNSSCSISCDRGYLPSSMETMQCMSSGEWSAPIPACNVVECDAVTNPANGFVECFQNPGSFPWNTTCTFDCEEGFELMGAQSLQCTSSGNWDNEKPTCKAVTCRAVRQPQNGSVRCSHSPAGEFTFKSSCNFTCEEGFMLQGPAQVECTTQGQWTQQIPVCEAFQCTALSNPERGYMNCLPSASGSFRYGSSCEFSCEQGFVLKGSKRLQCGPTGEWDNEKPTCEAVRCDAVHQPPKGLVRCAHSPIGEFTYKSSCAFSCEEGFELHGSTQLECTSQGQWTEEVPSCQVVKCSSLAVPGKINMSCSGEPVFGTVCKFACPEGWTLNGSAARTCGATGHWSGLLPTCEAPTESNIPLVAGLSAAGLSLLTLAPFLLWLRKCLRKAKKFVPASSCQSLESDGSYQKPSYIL

Cc1c2ccccc2c(C)c2c1ccc1ccccc12
active: [5] 3.97 µM | [6] 10.1 µM | CD40, CD40 (gene 958) 15.3 µM
not listed: [18]
inactive: all other assays above

CCCCOC(=O)CC(CC(=O)OCCCC)(OC(C)=O)C(=O)OCCCC
not listed: [17]
inactive: all other assays above

CC[C@@H]1C[C@H](N(Cc2cc(C(F)(F)F)cc(C(F)(F)F)c2)C(C)=O)c2cc(C(F)(F)F)ccc2N1C(=O)OC(C)C
not listed: [17]
inactive: all other assays above
